# High-throughput results: PubChem BioAssay, several laboratories
# rCAG binder-1: binders of r(CAG) RNA repeats, primary screen, biochemical, fluorescence; r(CAG) RNA repeat, TO-PRO-1 dye displacement fluorescence; inhibition, % at 3 µM; hit rate 1.3% among 370,000; AID 651821, 2012;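 active = inhibition above the plate cutoff, the mean of all test compounds on that plate plus 3 SD, cut at about 35% in these data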;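 note: higher means more dye released from RNA so lower well fluorescence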
# DSG3 Ab inh: inhibitors of pemphigus antibody binding to DSG3, primary screen, biochemical, bead-based, flow cytometry, scFv-GFP; DSG3-coupled beads, scFv-anti-DSG3-GFP binding; hits give low values; binding (percent of control), % at 10 µM; hit rate 0.48% among 310,000;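 active = binding more than 3 SD below its plate's average and above zero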;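 note: hits lower antibody fragment binding to DSG3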
# KLK7 zymogen act: proKLK7 zymogen activators, primary screen, biochemical, fluorescence intensity; hit rate 0.9% among 370,000; activation, % at 7 µM; purified proKLK7, EDANS-DABCYL substrate fluorescence; 100% is mature enzyme control, 0% vehicle; Kallikrein-7 (Homo sapiens), P49862;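 active = activation above the mean of all tested compounds plus 3 SD, computed per campaign excluding outliers beyond control limits, cut at about 13% in these data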
# ADAM10 inh: human ADAM10 inhibitors, primary screen, biochemical, QFRET, HTS; AID 720582, 2013; Disintegrin and metalloproteinase domain-containing protein 10 (Homo sapiens), O14672; hit rate 0.62% among 370,000; recombinant ADAM10, EDANS/DABCYL FRET peptide cleavage, 3 h; inhibition, % at 7 µM;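 active = inhibition above a per-campaign cutoff equal to the mean of compounds falling between control-based bounds plus 3 SD, cut at about 20% in these data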
# Target sequence (O14672 214-748 limits assumed): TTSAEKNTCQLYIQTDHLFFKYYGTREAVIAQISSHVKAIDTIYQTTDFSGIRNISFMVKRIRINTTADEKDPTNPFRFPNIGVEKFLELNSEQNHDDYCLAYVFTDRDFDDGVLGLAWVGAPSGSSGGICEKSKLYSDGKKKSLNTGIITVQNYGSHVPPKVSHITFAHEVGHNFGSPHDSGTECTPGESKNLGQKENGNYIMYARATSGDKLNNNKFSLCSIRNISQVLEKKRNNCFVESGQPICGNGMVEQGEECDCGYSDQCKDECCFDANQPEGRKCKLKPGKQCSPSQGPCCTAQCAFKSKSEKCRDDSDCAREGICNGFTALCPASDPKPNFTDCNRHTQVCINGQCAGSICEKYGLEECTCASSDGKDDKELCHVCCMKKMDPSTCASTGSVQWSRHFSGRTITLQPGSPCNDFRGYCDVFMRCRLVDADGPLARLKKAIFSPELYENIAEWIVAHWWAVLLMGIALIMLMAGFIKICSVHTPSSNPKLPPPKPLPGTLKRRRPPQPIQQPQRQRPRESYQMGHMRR
# ADAM17 inh: ADAM17 inhibitors, primary screen, biochemical, QFRET | recombinant ADAM17, EDANS/DABCYL FRET peptide cleavage | hit rate 0.83% among 370,000 | Disintegrin and metalloproteinase domain-containing protein 17 (Homo sapiens), P78536 | inhibition, % at 6.95 µM;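 active = inhibition above the mean of compounds lying between control limits plus 3 SD, set per campaign, cut at about 8.5% in these data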
# MPTP block: mitochondrial permeability transition pore inhibitors, primary screen, biochemical, isolated mouse mitochondria, absorbance. inhibition, % at 10 µM. AID 602449, 2012. Ca2+ swelling absorbance, 30 min. hit rate 1.4% among 360,000;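 active = inhibition of 50% or more, scaled per plate between neutral and stimulator controls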
# rCAG bind conf: small molecules binding CAG repeat RNA – biochemical, fluorescence, confirmation; shares compounds with rCAG binder-1; r(CAG) RNA repeat, TO-PRO-1 dye displacement fluorescence; inhibition, % at 3 µM; hit rate 70% among 4,300;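 active = inhibition above a per-plate cutoff, the mean inhibition of sample wells plus 3 SD, cut at about 35% in these data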;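 note: loss of TO-PRO-1 fluorescence as compound displaces dye from 1x1 AA loop RNA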
# dCAG dye counter: displacement of TO-PRO-1 from CAG DNA duplex, counter-screen for rCAG RNA repeat binder project, biochemical, fluorescence, TO-PRO-1 dye, d(CAG) DNA oligo | shares compounds with rCAG binder-1 | d(CAG) DNA oligo TO-PRO-1 dye displacement | inhibition, % at 3 µM | hit rate 94% among 4,300 | AID 652068, 2013;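 active = inhibition above its plate's cutoff, the mean test-well inhibition plus 3 SD, cut at about 4.8% in these data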;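 note: hits displace the dye from DNA and so lower well fluorescence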
# DNA CAG DR: inhibitors of DNA CAG/GTC TO-PRO-1 complex, dose response, counter-screen for rCAG RNA repeat binder project, biochemical, fluorescence, TO-PRO-1 dye. hit rate 20% among 250. shares compounds with rCAG binder-1. DNA CAG/GTC duplex TO-PRO-1 dye displacement fluorescence. IC50, µM. AID 686960, 2013; in the data active = IC50 below about 10 µM
# dCAG TOPRO ctr: TO-PRO-1 dye complex inhibitors on d(CAG) DNA, dose response, counter-screen, biochemical, fluorescence, late stage | AID 720649, 2013 | d(CAG) DNA duplex TO-PRO-1 dye displacement | IC50, µM | shares compounds with rCAG binder-1 | hit rate 80% among 30
# rCAG binder-2: molecules binding r(CAG) RNA repeats, late stage dose response, late-stage follow-up, biochemical, fluorescence, dose response, powder samples; hit rate 100% among 30; r(CAG) RNA TO-PRO-1 dye displacement; IC50, µM; shares compounds with rCAG binder-1
# A number is an active result; i = inactive; nt = no result given. Only some compounds are listed: those with a hit (about 4.7% of all), similar ones and a draw of the others. Unless noted, the rule behind the calls is not given here.
SMILES,rCAG binder-1,DSG3 Ab inh,KLK7 zymogen act,ADAM10 inh,ADAM17 inh,MPTP block,rCAG bind conf,dCAG dye counter,others
Cc1ccc(C(O)(c2ccc(C)c(C)c2)C2CN3CCC2CC3)cc1C (configuration not stated),i,i,i,i,i,i,nt,nt,
O=C1NC(=O)N(Cc2ccccc2)C(=O)/C1=C\N1CCCc2ccccc21,i,i,i,i,i,i,nt,nt,
CCC(C)n1c(O)c(/C=N/N2CCOCC2)c(=O)[nH]c1=S (configuration not stated),36.3,i,i,i,i,i,i,i,
Cn1cccc1CN1CCN(C(=O)COc2ccccc2)CC1,i,i,i,i,i,i,nt,nt,
C=CCN1CC[C@]23c4c5ccc(O)c4OC2C(=O)CC[C@@]3(O)C1C5 (some centres not stated),i,i,i,i,i,i,nt,nt,
C=CCn1c(O)c(/C(C)=N/NC(=S)Nc2ccccc2)c(=O)[nH]c1=O,37,i,i,i,i,i,44,13,
Cc1ccc(N2C(=O)NC(=O)/C(=C\c3cn(CC(=O)O)c4ccccc34)C2=O)cc1,i,i,i,i,i,i,nt,nt,
O=C1NCN(c2ccccc2)C12CCN(C(c1cccc3ccccc13)c1nnnn1-c1ccc3c(c1)OCCO3)CC2 (configuration not stated),i,nt,i,i,i,i,nt,nt,
CCc1ccccc1N1C(=O)/C(=C/c2ccc(N3CCN(C)CC3)o2)C(=O)NC1=S,49.8,i,i,i,i,i,48.4,24.1,
O=C(O)C(Br)Br,i,nt,i,i,i,nt,nt,nt,
N#CC(C#N)=Cc1ccc(O)c(O)c1,i,nt,i,i,i,i,nt,nt,
CC1=C(O)C(=O)C=C2C1=CC=C1C2(C)CCC2(C)C3CC(C)(C(=O)O)CCC3(C)CCC12C (configuration not stated),50.1,i,i,i,i,i,41.1,9.5,
O=C(O)Cn1cc(/C=C2\C(=O)NC(=O)N(Cc3ccco3)C2=O)c2ccccc21,44.5,i,i,i,i,i,61.9,22.5,
C[n+]1c(-c2ccccc2)c2cc(N)ccc2c2ccc(N)cc21,41.4,i,i,i,i,i,49.2,62.7,
CC/C(=N\NC(=O)c1ccccc1O)c1c(O)n(C2CCCCC2)c(=O)[nH]c1=O,59,i,i,i,i,i,72,29,DNA CAG DR=2.8;dCAG TOPRO ctr=2.4;rCAG binder-2=0.99
O=C1NC(=S)N(c2ccccc2F)C(=O)/C1=C\c1cccs1,i,i,i,i,i,i,nt,nt,
Cc1cccc(N2C(=O)/C(=C/c3ccc(N4CCN(C)CC4)o3)C(=O)NC2=S)c1C,49.4,i,i,i,i,i,54.6,25.7,
CC(C)(O)/C=C/C(=O)[C@](C)(O)C1[C@H](O)C[C@@]2(C)C3CC=C4C(C[C@H](O)[C@@H](O)C4(C)C)[C@]3(C)C(=O)C[C@]12C (some centres not stated),nt,i,nt,nt,nt,i,nt,nt,
Cc1cccc(CCNCc2cc3cc(C)cc(C)c3[nH]c2=O)c1,i,i,i,i,i,i,nt,nt,
COC(=O)[C@H]1C[C@@]2(C)c3ccccc3N[C@H]2N1,i,nt,i,i,i,nt,nt,nt,
COP(=S)(OC)Oc1ccc(Sc2ccc(OP(=S)(OC)OC)cc2)cc1,39,i,i,i,i,i,i,7.6,
COC(=O)C1C(c2ccccc2)CC2CCC1N2C (configuration not stated),i,nt,i,i,i,nt,nt,nt,
CC(=O)N1Cc2cnnn2-c2ccccc2C1(C)C#N (configuration not stated),i,i,i,i,i,i,nt,nt,
C=CCn1c(O)c(/C(CC)=N/NC(=S)Nc2ccccc2)c(=O)[nH]c1=O,i,i,i,i,i,i,nt,nt,
O=C(N/N=C1/CN2CCC1CC2)c1cc2ccccc2cc1O,49,i,i,i,i,i,i,i,
SMILES,rCAG binder-1,DSG3 Ab inh,KLK7 zymogen act,ADAM10 inh,ADAM17 inh,MPTP block,rCAG bind conf,dCAG dye counter,others
CC(C)c1ccc(-n2c(O)c(/C=N/NC(=O)c3ccccc3O)c(=O)[nH]c2=S)cc1,82,i,i,i,i,i,78,43,
O=C1NC(=O)N(Cc2ccccc2)C(=O)/C1=C\c1ccco1,47.9,i,i,i,i,i,34.8,11.4,
COc1cccc(NC(=O)N2CCC3(CC2)OCCO3)c1,i,i,i,i,i,i,nt,nt,
CC(C)n1c(=O)c(C=Nc2ccc(S(N)(=O)=O)cc2)c(O)n(Cc2ccco2)c1=O,35,i,i,i,i,i,i,9.8,
COc1ccc(/C=N/N=C(/N)N[N+](=O)[O-])c(OC)c1,i,i,i,i,i,i,nt,nt,
Cc1cc(C)cc(N2C(=O)NC(=O)/C(=C\C=C\c3ccco3)C2=O)c1,39,i,i,i,i,i,i,7.7,
COc1ccc(OC)c(N2C(=O)NC(=O)/C(=C\c3ccc([N+](=O)[O-])s3)C2=O)c1,92,i,i,i,i,i,74,34,
CC(C)c1ccccc1NC1=NCCCS1,i,nt,i,i,i,i,nt,nt,
COC(=O)C1=C(c2ccc(-c3ccccc3)c(F)c2)C[C@@H]2CC[C@H]1N2C(=O)NCCO,i,i,i,i,i,i,nt,nt,
CCOc1ccc(N2C(=O)/C(=C\c3cccs3)C(=O)NC2=S)cc1,39,nt,i,i,i,nt,i,7.3,
CC(C)c1ccc(N2C(=O)NC(=O)/C(=C/C=C/c3ccco3)C2=O)cc1,54,i,i,i,i,i,i,9.4,
